HP1b binding inh – HP1-beta chromodomain-methylated histone interaction inhibition. AID 540317. Potency, µM (doses to about 114 µM), most hits filed as inhibitors. P83916. 390,000 tested, 0.56% active. AlphaScreen HP1-beta / biotin-H3K9me3 peptide binding; also: nearly all actives have a fitted effect of over 70% in size
Target sequence (P83916 whole entry, looked up): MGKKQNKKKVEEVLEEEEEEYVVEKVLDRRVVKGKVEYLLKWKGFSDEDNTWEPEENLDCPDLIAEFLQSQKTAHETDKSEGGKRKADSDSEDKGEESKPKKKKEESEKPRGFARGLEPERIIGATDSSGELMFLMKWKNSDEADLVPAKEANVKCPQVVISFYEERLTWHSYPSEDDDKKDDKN
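HP1-beta protein (50 nM final) preincubated 30 min at room temperature with biotinylated H3(1-18)K9me3 peptide (50 nM) in PBS pH 7.4, 0.01% Tween-20, then compound added for 30 min. AlphaScreen streptavidin donor/nickel chelate acceptor beads (10 ug/mL final), 30 min dark, luminescence read.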
G9a inh – blocks human histone lysine methyltransferase G9a; Q96KQ7; G9a H3K9 monomethylation, AlphaScreen, 2 h; Potency, µM (titrated, usually from 102 µM), usual class: inhibitors; 350,000 tested, 8.8% active; AID 504332; also: nearly all actives have a fitted effect of over 75% in size
Target sequence (Q96KQ7 913-1193 limits assumed): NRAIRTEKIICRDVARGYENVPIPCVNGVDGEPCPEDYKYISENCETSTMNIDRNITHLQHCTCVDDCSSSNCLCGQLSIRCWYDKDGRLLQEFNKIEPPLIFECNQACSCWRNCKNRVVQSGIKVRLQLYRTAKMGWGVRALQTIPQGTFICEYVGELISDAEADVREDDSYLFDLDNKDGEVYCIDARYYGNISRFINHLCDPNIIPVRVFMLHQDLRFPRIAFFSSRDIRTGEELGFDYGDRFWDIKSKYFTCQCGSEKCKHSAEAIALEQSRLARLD
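G9a (20 nM) was preincubated 15 min with compound, then reacted 2 h at room temperature with 500 nM biotin-H3K9 peptide and 20 µM SAM. Monomethyl-H3K9 detected by AlphaScreen using anti-H3K9me1 antibody.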
Sfp inh – inhibitors of Bacillus subtilis Sfp phosphopantetheinyl transferase | 310,000 tested, 3.5% active | AID 1490 | Biochemical Sfp PPTase activity, qHTS | Potency, µM, actives largely listed as inhibitors;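 also: the enzyme is Sfp with the accession as filed and its product quenches rhodamine fluorescence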
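Step 1, compound plus 15 nM Sfp-PPTase, 15 min, room temperature. Step 2, add rhodamine-CoA (5 uM) and BHQ-2-YbbR (12.5 uM). Step 3, read 525/598 nm fluorescence at 0 and 30 min.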
JMJD2A Tudor – inhibitors of human JMJD2A Tudor domain | AlphaScreen JMJD2A-Tudor / H3K4me3 peptide binding | Potency, µM (doses to about 114 µM), actives largely listed as inhibitors | AID 504339 | 390,000 tested, 4.4% active; also: nearly all actives have a fitted effect of over 50% in size
BAZ2B block – BAZ2B (human) inhibition. Q9UIF8. AlphaScreen BAZ2B-H3K14Ac peptide displacement. Potency, µM (highest dose often 114 µM), hits mostly inhibitors. 360,000 tested, 4.4% active. AID 504333; also: nearly all actives have a fitted effect of over 60% in size
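AlphaScreen luminescence quantifies BAZ2B engagement of H3K14Ac peptide; the protein and biotinylated peptide are both at 50 nM final, buffer PBS pH 7.4 with 0.01% Tween-20, all steps at room temperature.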
Large screens that a line does not name were inactive. In the library only some 12% were active in any assay of this set; here they are far more common. Calls follow the shape of the dose curve; as a rule, active = well fitted curve in the direction sought with a large enough effect; inconclusive = small, poorly fitted or top-dose-only effect, or another doubt; inactive = no such curve, though single readings can be large; an effect the other way counts as inactive or inconclusive.

COCCCNc1oc(-c2ccc(COc3ccc(Cl)cc3)o2)nc1C#N	G9a inh 8.9µM, JMJD2A Tudor inconclusive, BAZ2B block inconclusive (no result: Sfp inh)
CCOC(=O)N1CCN(C(=O)C(C)n2nc(C)n3c(cc4sccc43)c2=O)CC1 (stereo not given)	G9a inh inconclusive
Cc1ccc(S(=O)(=O)N2CCN(C(=O)c3ccccc3OCc3c(C)noc3C)CC2)cc1	none (no result: Sfp inh)
COc1ccc(NC2CCCCC2NS(=O)(=O)c2ccc(C)cc2)cc1 (stereo not given)	HP1b binding inh inconclusive, G9a inh 14µM, JMJD2A Tudor inconclusive, BAZ2B block 50µM
COc1cc(C2CC(=O)Oc3c(C(CCN4CCN(c5ccccc5)CC4)c4ccc(N(C)C)cc4)c(OC)cc(OC)c32)cc(OC)c1OC (stereo not given)	HP1b binding inh inconclusive, G9a inh inconclusive, JMJD2A Tudor 8.91µM, BAZ2B block 7.94µM
CC(=O)CCc1c(C)c2cccc(C)c2[nH]c1=O	G9a inh inconclusive, BAZ2B block inconclusive
COc1cccc(-c2nnc3n2N=C(c2ccc(OC)cc2OC)CS3)c1	Sfp inh 45µM, JMJD2A Tudor inconclusive (no result: HP1b binding inh, G9a inh, BAZ2B block)
CN1CCN(CCCNC(=O)c2ccc(Cn3c(=S)[nH]c4ccc(Br)cc4c3=O)cc2)CC1	G9a inh 32µM, JMJD2A Tudor inconclusive, BAZ2B block inconclusive
CCC(CC)C(=O)N1CCN(c2ccccc2)CC1	G9a inh 79µM
COC(=O)/C=C1\SC(=NC(=O)c2cccc([N+](=O)[O-])c2)NC1=O	G9a inh 35µM, Sfp inh inconclusive
O=C1c2ccccc2C(=O)c2c1oc(C(F)(F)F)c2C(=O)c1ccccc1	HP1b binding inh inconclusive, G9a inh 3.98µM, JMJD2A Tudor inconclusive, BAZ2B block 7.08µM
Cc1nnc(SCC(=O)Nc2cccc(C(F)(F)F)c2)n1Cc1ccco1	Sfp inh 40µM, JMJD2A Tudor inconclusive
COc1ccc(Cn2c(SCc3ccc(C(=O)NC4CCCC4)cc3)nc3ccncc32)cc1	G9a inh inconclusive (no result: Sfp inh)
C=CCS/C(N)=N\N=C\c1cc(Br)cc([N+](=O)[O-])c1O	G9a inh 50µM, BAZ2B block inconclusive
Cc1ccc(S(=O)(=O)N2CCCCC2)cc1NC(=O)CN1C(=O)CN(C)C1=O	none
Cc1cccn2c(=O)c3cc(S(=O)(=O)c4ccc(F)cc4)c(=N)n(Cc4ccco4)c3nc12	none
O=C(N/N=C/c1cccc([N+](=O)[O-])c1O)c1cccs1	G9a inh 50µM, JMJD2A Tudor 50µM, BAZ2B block 22µM
O=C(CSc1c(Cl)cccc1Cl)NC1CCCc2ccccc21 (stereo not given)	G9a inh inconclusive, BAZ2B block inconclusive
CC(=O)c1sc(NC(=O)c2ccc(COc3ccccc3Cl)o2)nc1C	none
O=C(COC(=O)c1ccc(S(=O)(=O)N2CCCC2)cc1)Nc1ccc(Cl)cc1	none (no result: Sfp inh)
CCCN1CNc2c(c(=O)[nH]c(=S)n2CCC)C1	none (no result: G9a inh, Sfp inh, BAZ2B block)
Nc1nonc1-n1nnc(C(=O)O)c1-c1cccs1	G9a inh inconclusive
O=C(CSc1nc2ccccc2[nH]1)c1ccco1	none
CC(=O)c1ccc(N2CCN(S(=O)(=O)c3ccc4c5c3CC(=O)N5CC(C)S4)CC2)cc1 (stereo not given)	G9a inh 44.7µM
CC(=O)C1CCC2C3CCC4CC(=O)CCC4(C)C3C(O)CC12C (stereo not given)	none (no result: G9a inh, Sfp inh, BAZ2B block)
N#Cc1c(N)oc(-c2ccc3c(c2)OCO3)c1-c1ccc2c(c1)OCO2	G9a inh 50µM, BAZ2B block inconclusive
COc1ccc(S(=O)(=O)N(C)C)cc1NC(=O)c1ccc2c(c1)NC(=O)C(C)S2 (stereo not given)	none (no result: Sfp inh)
COCCNC(=O)CN(C(=O)CCC(=O)Nc1cc(C)on1)c1cccc(C)c1C	G9a inh inconclusive, JMJD2A Tudor 79µM
O=[N+]([O-])c1ccccc1/C=C/CN1CCCCC1	none
CC(C)CN(CC(C)C)CC(O)Cn1cc(/C=C/C(=O)c2ccccc2)c2ccccc21 (stereo not given)	BAZ2B block 89µM (no result: Sfp inh)
CSc1ncccc1C(=O)OCC(=O)Nc1ccc(Cl)cn1	none (no result: G9a inh, Sfp inh, BAZ2B block)
COc1ccc(N2Cc3cccc(C(=O)N4CCN(C(=O)c5ccco5)CC4)c3C2=O)cc1	HP1b binding inh inconclusive, G9a inh 44.7µM, Sfp inh inconclusive, JMJD2A Tudor 50.1µM, BAZ2B block 50.1µM
CC(C)=CCc1c(O)cc(O)c2c(=O)c3c(CC=C(C)C)c(O)ccc3oc12	JMJD2A Tudor 56.2µM (no result: G9a inh, Sfp inh, BAZ2B block)
CSc1ccc(Cl)c(C(=O)Nc2ccc(N3CCOCC3)cc2)c1	G9a inh 50µM, BAZ2B block inconclusive

Source: PubChem BioAssay
